# Measured values as given in the supplement of paper PMC10849652.
# Of roughly 8,800 targets only a part is listed; those with a hit were picked by preference. About 0.5% of all pairs of compound and target were hits. Values without a mark were called inactive.
# How the values were obtained:
# Test in all cases: log2 fold change, soluble protein after heating vs DMSO (PISA); higher = thermal stabilisation; K562 lysate, 10 uM; active = over 0.2 and 3.5 SD of the protein, either way, in both replicates (recomputed)
# alvocidib = compound: CN1CC[C@H](c2c(O)cc(O)c3c(=O)cc(-c4ccccc4Cl)oc23)[C@H](O)C1 [alvocidib]
# Method in brief: (§1)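 Log-two fold change in thermal stability relative to solvent controls is reported from duplicates. For each sample, crude K562 extract from dounce-homogenised pellets in PBS pH 7.4 with 1 mM MgCl2, at 1 mg/mL protein, was treated with 10 μM compound for 30 min. Aliquots heated for 3 min across 48°C-58°C were pooled, brought to 0.5% NP-40 at 4°C and cleared at 21,000xg for 90 min. The supernatant was quantified by TMTpro 16plex LC-MS/MS with channel sums equalised.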
# Tubastatin A = compound: CN1CCc2c(c3ccccc3n2Cc2ccc(C(=O)NO)cc2)C1 [Tubastatin A]
# Method in brief: as §1
# [1] = compound: CNC(=O)C1=CC=CC=C1NC2=NC(=NC=C2Cl)NC3=C(C=C(C=C3)N4CCOCC4)OC
# Method in brief: as §1
# defactinib = compound: CNC(=O)c1ccc(Nc2ncc(C(F)(F)F)c(NCc3nccnc3N(C)S(C)(=O)=O)n2)cc1 [defactinib]
# Method in brief: as §1
# encorafenib = compound: COC(=O)N[C@@H](C)CNc1nccc(-c2cn(C(C)C)nc2-c2cc(Cl)cc(NS(C)(=O)=O)c2F)n1 [encorafenib]
# Method in brief: as §1
# [2] = compound: COC(=O)[C@H](CCSC)NC(=O)C1=C(C=C(C=C1)NC[C@H](CS)N)C2=CC=CC=C2
# Method in brief: as §1
# alisertib = compound: COc1cc(Nc2ncc3c(n2)-c2ccc(Cl)cc2C(c2c(F)cccc2OC)=NC3)ccc1C(=O)O [alisertib]
# Method in brief: as §1
# [3] = compound: COc1cc2nc(-c3cc(F)ccc3O)nc(N[C@@H]3CNC[C@H]3C(C)(C)O)c2cc1OC
# Method in brief: as §1
# gefitinib = compound: COc1cc2ncnc(Nc3ccc(F)c(Cl)c3)c2cc1OCCCN1CCOCC1 [gefitinib]
# Method in brief: as §1
# lapatinib = compound: CS(=O)(=O)CCNCc1ccc(-c2ccc3ncnc(Nc4ccc(OCc5cccc(F)c5)c(Cl)c4)c3c2)o1 [lapatinib]
# Method in brief: as §1
# pictilisib = compound: CS(=O)(=O)N1CCN(Cc2cc3nc(-c4cccc5[nH]ncc45)nc(N4CCOCC4)c3s2)CC1 [pictilisib]
# Method in brief: as §1
# [4] = compound: C[C@H](C1=CC=C(C=C1)C(=O)NC2=C3C=CNC3=NC=C2)N
# Method in brief: as §1
# gandotinib = compound: Cc1cc(Nc2cc(CN3CCOCC3)c3nc(C)c(Cc4ccc(Cl)cc4F)n3n2)n[nH]1 [gandotinib]
# Method in brief: as §1
# tozasertib = compound: Cc1cc(Nc2cc(N3CCN(C)CC3)nc(Sc3ccc(NC(=O)C4CC4)cc3)n2)n[nH]1 [tozasertib]
# Method in brief: as §1
# bafetinib = compound: Cc1ccc(NC(=O)c2ccc(CN3CC[C@H](N(C)C)C3)c(C(F)(F)F)c2)cc1Nc1nccc(-c2cncnc2)n1 [bafetinib]
# Method in brief: as §1
# [5] = compound: Cc1cccc(CC(=O)N2CCc3c2ccc(-c2cn(C)c4ncnc(N)c24)c3F)n1
# Method in brief: as §1
# [6] = compound: CNc1nc(-c2ccc3c(N)n[nH]c3c2)cc(N2C[C@@H](C(=O)NC3CCCCC3)CC[C@H]2C)n1
# Method in brief: as §1
# duvelisib = compound: C[C@H](Nc1ncnc2nc[nH]c12)c1cc2cccc(Cl)c2c(=O)n1-c1ccccc1 [duvelisib]
# Method in brief: as §1
# doramapimod = compound: Cc1ccc(-n2nc(C(C)(C)C)cc2NC(=O)Nc2ccc(OCCN3CCOCC3)c3ccccc23)cc1 [doramapimod]
# Method in brief: as §1
# crizotinib = compound: C[C@@H](Oc1cc(-c2cnn(C3CCNCC3)c2)cnc1N)c1c(Cl)ccc(F)c1Cl [crizotinib]
# Method in brief: as §1
# UniProt P49336, sequence (P49336 whole entry, looked up): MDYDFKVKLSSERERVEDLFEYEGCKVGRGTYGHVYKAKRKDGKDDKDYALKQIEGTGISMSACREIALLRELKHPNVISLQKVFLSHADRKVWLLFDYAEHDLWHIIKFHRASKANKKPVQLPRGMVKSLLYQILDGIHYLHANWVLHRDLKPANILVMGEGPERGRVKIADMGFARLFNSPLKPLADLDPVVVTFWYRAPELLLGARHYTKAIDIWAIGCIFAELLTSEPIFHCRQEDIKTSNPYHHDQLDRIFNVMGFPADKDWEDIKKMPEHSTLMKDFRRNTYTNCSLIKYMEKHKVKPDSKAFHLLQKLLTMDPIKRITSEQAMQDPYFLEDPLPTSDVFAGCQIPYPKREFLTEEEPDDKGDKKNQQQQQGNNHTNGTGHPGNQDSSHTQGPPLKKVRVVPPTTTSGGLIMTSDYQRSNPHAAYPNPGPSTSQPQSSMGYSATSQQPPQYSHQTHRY
# UniProt Q6P1S2, sequence (Q6P1S2 whole entry, looked up): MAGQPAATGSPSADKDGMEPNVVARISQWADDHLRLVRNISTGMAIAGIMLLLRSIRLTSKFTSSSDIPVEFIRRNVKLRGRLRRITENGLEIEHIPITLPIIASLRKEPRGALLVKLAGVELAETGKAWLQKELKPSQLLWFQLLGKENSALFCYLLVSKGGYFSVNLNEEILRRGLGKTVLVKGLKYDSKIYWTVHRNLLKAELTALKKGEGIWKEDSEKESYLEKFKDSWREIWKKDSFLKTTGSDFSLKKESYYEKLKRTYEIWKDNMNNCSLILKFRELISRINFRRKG
# UniProt Q8IWZ6, sequence (Q8IWZ6 whole entry, looked up): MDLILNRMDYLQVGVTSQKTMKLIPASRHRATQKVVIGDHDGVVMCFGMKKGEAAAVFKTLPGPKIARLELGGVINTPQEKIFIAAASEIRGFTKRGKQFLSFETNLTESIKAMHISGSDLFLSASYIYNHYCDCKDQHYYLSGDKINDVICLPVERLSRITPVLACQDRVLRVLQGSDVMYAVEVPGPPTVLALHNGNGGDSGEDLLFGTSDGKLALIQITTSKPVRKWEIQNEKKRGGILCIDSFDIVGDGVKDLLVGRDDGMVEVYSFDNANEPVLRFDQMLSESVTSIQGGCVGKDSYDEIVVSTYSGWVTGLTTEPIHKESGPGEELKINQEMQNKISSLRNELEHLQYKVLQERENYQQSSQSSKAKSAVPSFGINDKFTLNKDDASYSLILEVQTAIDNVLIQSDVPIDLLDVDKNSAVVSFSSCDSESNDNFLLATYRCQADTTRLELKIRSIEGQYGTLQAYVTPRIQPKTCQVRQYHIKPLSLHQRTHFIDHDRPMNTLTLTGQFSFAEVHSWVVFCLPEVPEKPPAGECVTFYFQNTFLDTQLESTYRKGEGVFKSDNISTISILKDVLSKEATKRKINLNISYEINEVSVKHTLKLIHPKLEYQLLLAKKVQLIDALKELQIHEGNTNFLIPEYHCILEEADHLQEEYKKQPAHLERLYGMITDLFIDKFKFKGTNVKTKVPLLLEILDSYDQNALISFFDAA
# UniProt Q5U623, sequence (Q5U623 whole entry, looked up): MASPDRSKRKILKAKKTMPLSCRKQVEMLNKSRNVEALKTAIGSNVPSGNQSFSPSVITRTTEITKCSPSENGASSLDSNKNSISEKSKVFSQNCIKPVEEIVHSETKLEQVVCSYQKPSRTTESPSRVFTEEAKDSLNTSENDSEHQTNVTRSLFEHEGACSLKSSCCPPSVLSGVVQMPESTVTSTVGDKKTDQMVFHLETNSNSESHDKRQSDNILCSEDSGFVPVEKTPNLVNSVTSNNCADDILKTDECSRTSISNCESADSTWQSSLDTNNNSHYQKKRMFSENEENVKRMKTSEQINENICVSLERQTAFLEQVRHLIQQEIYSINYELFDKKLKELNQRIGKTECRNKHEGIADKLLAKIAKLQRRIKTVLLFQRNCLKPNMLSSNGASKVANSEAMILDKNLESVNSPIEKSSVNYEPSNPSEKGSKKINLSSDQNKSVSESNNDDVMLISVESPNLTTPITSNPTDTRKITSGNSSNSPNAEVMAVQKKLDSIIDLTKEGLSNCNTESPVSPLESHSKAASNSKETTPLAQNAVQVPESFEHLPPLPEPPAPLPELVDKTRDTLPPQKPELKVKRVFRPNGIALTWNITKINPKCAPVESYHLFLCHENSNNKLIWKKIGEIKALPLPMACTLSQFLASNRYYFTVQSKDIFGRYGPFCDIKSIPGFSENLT
# UniProt Q9Y297, sequence (Q9Y297 whole entry, looked up): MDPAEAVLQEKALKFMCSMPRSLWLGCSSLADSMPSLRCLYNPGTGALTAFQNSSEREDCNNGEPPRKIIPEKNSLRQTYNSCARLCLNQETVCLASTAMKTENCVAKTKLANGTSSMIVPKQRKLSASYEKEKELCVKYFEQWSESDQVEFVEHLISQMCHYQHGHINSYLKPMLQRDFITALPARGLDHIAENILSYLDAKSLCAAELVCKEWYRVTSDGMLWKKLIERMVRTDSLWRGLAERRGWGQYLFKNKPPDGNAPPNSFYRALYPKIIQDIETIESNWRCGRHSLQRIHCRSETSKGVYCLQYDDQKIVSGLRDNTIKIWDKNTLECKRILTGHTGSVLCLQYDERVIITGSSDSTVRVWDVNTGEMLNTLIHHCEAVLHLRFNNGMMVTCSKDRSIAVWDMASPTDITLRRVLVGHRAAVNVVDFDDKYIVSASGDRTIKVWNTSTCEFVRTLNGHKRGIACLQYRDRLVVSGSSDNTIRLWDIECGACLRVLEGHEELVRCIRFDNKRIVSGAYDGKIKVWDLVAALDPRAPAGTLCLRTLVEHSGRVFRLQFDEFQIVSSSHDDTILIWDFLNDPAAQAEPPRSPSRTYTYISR
# UniProt Q06187, sequence (Q06187 whole entry, looked up): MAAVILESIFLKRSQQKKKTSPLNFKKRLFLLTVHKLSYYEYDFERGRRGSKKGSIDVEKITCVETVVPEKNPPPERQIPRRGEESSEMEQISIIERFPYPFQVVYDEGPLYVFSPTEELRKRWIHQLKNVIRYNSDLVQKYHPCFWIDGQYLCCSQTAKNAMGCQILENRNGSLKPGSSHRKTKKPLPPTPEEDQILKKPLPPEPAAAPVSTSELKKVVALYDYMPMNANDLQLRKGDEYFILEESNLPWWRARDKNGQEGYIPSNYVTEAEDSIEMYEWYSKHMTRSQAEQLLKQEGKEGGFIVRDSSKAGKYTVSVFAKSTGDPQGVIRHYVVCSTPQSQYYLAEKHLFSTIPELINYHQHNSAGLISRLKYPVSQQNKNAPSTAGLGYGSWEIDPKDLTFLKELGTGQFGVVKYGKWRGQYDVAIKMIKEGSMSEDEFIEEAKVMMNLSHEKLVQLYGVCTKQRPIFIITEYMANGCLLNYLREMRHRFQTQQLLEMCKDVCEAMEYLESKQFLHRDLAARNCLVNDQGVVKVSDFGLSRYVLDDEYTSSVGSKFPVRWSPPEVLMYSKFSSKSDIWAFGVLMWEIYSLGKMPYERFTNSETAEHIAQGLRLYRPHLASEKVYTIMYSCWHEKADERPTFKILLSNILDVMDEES
# UniProt Q9H0Y0, sequence (Q9H0Y0 whole entry, looked up): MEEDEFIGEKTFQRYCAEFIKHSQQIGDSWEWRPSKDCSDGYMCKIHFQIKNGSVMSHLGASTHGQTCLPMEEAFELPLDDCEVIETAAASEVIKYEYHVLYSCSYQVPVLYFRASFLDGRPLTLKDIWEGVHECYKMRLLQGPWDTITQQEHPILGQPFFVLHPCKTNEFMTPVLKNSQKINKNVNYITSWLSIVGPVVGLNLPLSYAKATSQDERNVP
# UniProt Q86Y37, sequence (Q86Y37 whole entry, looked up): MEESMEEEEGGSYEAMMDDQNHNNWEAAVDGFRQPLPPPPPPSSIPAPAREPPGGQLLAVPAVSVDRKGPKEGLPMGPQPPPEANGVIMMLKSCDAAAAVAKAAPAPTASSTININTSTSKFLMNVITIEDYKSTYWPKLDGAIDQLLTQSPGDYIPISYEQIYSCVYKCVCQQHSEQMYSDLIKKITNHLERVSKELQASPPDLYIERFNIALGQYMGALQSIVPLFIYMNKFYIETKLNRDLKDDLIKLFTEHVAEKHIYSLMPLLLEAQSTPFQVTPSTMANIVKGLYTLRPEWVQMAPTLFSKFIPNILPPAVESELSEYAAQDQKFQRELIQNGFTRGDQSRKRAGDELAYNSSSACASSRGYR
# UniProt Q00537, sequence (Q00537 whole entry, looked up): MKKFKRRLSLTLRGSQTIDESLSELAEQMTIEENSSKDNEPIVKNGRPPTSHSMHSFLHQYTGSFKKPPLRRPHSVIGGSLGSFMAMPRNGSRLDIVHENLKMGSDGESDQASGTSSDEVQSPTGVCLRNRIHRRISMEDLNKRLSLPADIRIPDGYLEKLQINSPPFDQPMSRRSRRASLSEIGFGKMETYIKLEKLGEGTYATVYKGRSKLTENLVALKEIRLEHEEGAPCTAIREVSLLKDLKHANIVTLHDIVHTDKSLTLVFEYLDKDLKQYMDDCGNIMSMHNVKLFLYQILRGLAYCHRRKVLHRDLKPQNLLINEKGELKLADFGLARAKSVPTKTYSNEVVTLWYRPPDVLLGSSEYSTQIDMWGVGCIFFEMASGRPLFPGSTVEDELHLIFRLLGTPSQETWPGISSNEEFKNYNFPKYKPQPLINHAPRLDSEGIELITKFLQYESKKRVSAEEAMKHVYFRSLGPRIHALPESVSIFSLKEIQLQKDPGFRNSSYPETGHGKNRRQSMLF
# UniProt Q13825, sequence (Q13825 whole entry, looked up): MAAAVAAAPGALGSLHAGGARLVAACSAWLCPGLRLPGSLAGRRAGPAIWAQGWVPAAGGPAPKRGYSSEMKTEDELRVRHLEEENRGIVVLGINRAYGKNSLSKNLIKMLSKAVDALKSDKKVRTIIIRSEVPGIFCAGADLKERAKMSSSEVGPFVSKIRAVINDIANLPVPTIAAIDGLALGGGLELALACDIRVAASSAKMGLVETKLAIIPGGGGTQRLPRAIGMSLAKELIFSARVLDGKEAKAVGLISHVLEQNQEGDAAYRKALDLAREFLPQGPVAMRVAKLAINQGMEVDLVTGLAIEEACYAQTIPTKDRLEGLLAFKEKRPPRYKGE
# UniProt A8MTT3, sequence (A8MTT3 whole entry, looked up): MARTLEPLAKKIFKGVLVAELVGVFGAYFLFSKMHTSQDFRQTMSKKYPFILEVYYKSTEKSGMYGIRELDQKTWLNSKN
Target,log2 fold change (alvocidib),log2 fold change (Tubastatin A),log2 fold change [1],log2 fold change (defactinib),log2 fold change (encorafenib),log2 fold change [2],log2 fold change (alisertib),log2 fold change [3],log2 fold change (gefitinib),log2 fold change (lapatinib),log2 fold change (pictilisib),log2 fold change [4],log2 fold change (gandotinib),log2 fold change (tozasertib),log2 fold change (bafetinib),log2 fold change [5],log2 fold change [6],log2 fold change (duvelisib),log2 fold change (doramapimod),log2 fold change (crizotinib)
BTRC (UniProt Q9Y297),-0.05,-0.019,-0.049,-0.018,0.035,0.172,-0.022,0.096,-0.058,0.01,-0.008,0.018,0.073,-0.01,-0.027,0.065,–,–,–,–
BTK isoform 2 (UniProt Q06187),-0.037,-0.113,0.307 (active),0.017,-0.033,0.051,-0.012,-0.029,-0.046,-0.015,-0.041,-0.148,0.101,-0.012,-0.043,0.178,-0.039,0.018,0.031,–
ATG10 (UniProt Q9H0Y0),0.106,-0.035,0.01,-0.037,0.024,0.025,0.032,–,0.04,–,-0.051,0.021,-0.023,-0.087,0.012,0.063,-0.022,0.065,-0.014,-0.008
AUH (UniProt Q13825),0.221,0.147,0.057,-0.169,0.015,0.023,–,-0.052,–,0.165,-0.131,0.144,-0.117,0.455 (active),-0.003,-0.345,0.049,0.135,0.023,0.012
CDK8 (UniProt P49336),0.384 (active),-0.059,-0.065,-0.101,–,–,-0.052,-0.047,0.07,-0.035,-0.033,0.129,-0.065,–,-0.043,0.119,0.083,-0.075,0.322,-0.032
ATXN2 (UniProt F8WB05),-0.051,0.23,0.101,-0.063,-0.033,0.023,–,0.033,–,0.06,0.005,0.087,-0.028,0.043,0.045,0.001,-0.03,-0.065,-0.12,-0.023
BRAF (UniProt P15056),-0.019,-0.071,0.016,0.067,0.984 (active),0.043,-0.021,-0.019,0.045,–,-0.025,-0.086,0.014,-0.013,0.64 (active),0.065,-0.016,0.015,–,-0.099
C3orf33 (UniProt Q6P1S2),-0.166,0.124,-0.084,0.224,–,–,-0.13,-0.111,0.006,0.09,0.059,-0.541,0.14,–,-0.046,0.263,0.115,0.101,-0.025,-0.051
CCDC85B (UniProt Q15834),0.016,0.016,0.217,0.183,0.255,-0.481,–,-0.508 (active),–,0,-0.042,-0.016,-0.032,0.248,0.054,0.011,-0.08,0.081,0.098,0.006
C18orf25 isoform 2 (UniProt Q96B23),0.1,0.106,0.1,0.072,0.033,-0.084,0.058,0.031,0.034,-0.001,-0.235,-0.017,0.061,0.001,-0.025,-0.021,0.043,0.017,–,–
BNIP1 (UniProt Q12981),0.231,-0.045,0.055,0,0.095,-0.037,0.004,0.004,-0.018,-0.007,0.018,0.273,-0.15,0.017,-0.019,-0.17,-0.014,-0.059,0.071,-0.062
CHD9 (UniProt Q3L8U1),0.027,0.055,-0.064,-0.147,–,–,-0.369,–,0.111,–,–,1.37 (active),-0.111,–,–,-0.27,-0.137,0.106,-0.057,0.055
CDK17 isoform 2 (UniProt Q00537),0.599 (active),-0.015,-0.051,0.139,0.099,-0.129,-0.121,–,-0.132,–,-0.008,0.096,0.042,-0.113,-0.033,-0.359,-0.018,-0.04,0.15,0.026
CCNY (UniProt Q8ND76),0.001,-0.139,-0.015,0.011,0.023,-0.085,0.037,0.008,-0.091,-0.061,-0.044,-0.094,0.081,0.056,-0.073,0.054,0.04,-0.057,0.033,-0.035
CACUL1 (UniProt Q86Y37),0.022,-0.029,-0.027,0.027,-0.02,-0.042,–,0.212,–,-0.26,–,0.061,-0.151,0.094,–,0.08,-0.04,0.044,0.029,0.037
CEBPZOS (UniProt A8MTT3),-0.063,-0.124,0.015,0.075,0.064,0.046,-0.064,-0.099,0.006,-0.001,–,-0.352,-0.044,0.039,–,0.203 (active),-0.055,0.035,0.177,-0.025
ATF7IP2 (UniProt Q5U623),-0.197,0.071,-0.065,-0.072,–,–,0.003,0.064,0.044,-0.03,0.05,0.05,0.027,–,-0.023,-0.155,–,–,0.073,-0.215
C1orf131 isoform 5 (UniProt Q8NDD1),-0.118,-0.036,0.03,0.013,0.127,0.02,0.148,-0.038,0.111,0.065,–,-0.16,0.076,0.03,–,0.177,0.148,0.028,-0.008,-0.006
BBS7 (UniProt Q8IWZ6),0.027,-0.123,-0.028,-0.212,0.024,0.091,0.123,–,-0.016,–,–,0.003,0.072,0.021,–,-0.119,-0.042,0.039,0.151,-0.036
